Source: PubChem (National Center for Advancing Translational Sciences (NCATS))
A selection: hits, their analogues and other compounds. The true share with any hit is near 5.7%.
PI4K2A inh: PI4K2A (human) kinase inhibition | Q9BTU6 | purified PI4K2A, ADP-Glo luminescence, 1 h; active compounds read low | activity change, negative = inhibition, % at 76.9 µM | 420,000 compounds, 0.13% hits | AID 1346378; in the data active = activity change below about -50%; inconclusive = mostly about -30% to -49%;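 also: -100% = wells without enzyme as full effect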
Target sequence (Q9BTU6 whole entry, looked up): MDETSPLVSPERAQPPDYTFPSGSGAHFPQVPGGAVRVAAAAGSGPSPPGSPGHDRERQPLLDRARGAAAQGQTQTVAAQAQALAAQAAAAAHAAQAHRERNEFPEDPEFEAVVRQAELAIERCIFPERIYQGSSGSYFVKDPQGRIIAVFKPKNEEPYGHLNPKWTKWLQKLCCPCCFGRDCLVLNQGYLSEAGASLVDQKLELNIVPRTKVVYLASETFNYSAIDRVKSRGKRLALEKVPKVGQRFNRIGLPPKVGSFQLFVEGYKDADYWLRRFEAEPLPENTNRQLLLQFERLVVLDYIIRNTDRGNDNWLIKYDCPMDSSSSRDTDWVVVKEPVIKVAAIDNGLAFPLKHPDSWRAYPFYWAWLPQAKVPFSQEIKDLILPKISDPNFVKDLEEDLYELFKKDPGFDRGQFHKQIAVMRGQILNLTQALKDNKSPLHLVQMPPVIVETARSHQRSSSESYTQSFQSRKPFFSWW
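PI4K2A activity was measured by ADP-Glo luminescence: enzyme (4 ug/mL stock) and phosphatidylinositol (1.2 mM stock) in Tris pH 7.5/MgCl2/EGTA/Triton X-100 buffer were reacted with ATP (300 microM stock) for one hour at ambient temperature.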
Giardia killer: Giardia lamblia killing | Giardia lamblia trophozoite viability | 340,000 compounds, 0.15% hits | activity change, % at 7.66 µM, hits read low; in the data active = activity change below about -80%; inconclusive = between about -30% and that limit;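 also: parasites exposed to compound for two days anaerobically before the ATP read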
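Compounds were tested on trophozoites seeded at 100 cells/well and held 48 hrs at 37 deg C anaerobically. An ATP-based luminescent kit measured the remaining live cells.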
KB-3-1 cytotox: KB-3-1 parental cell cytotoxicity. 400,000 compounds, 1.4% hits. Potency, µM (titrated, usually from 46.1 µM), most hits filed as cytotoxic. KB-3-1 viability, CellTiter-Glo ATP luminescence, 72 h; also: potency is read from the fitted curve at half-maximal effect; nearly all actives have a fitted effect of over 60% in size
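Luminescent ATP read-out (CellTiter-Glo) measures survival of drug-naive KB-3-1 cells after 72 h compound exposure at 37 °C. Titration series was screened from lowest to highest concentration, with DMSO vehicle plates as background controls.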
KB-V1 MDR tox: kills drug-selected multidrug resistant KB-V1 cells; AID 1347076; 400,000 compounds, 3.4% hits; Potency, µM (series often up to 46.1 µM), usual class: cytotoxic; KB-V1 MDR cells viability, CellTiter-Glo, 72 h; also: potency is read from the fitted curve at half-maximal effect; nearly all actives have a fitted effect of over 60% in size
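Cells of the MDR subline KB-V1 are plated, dosed with compound at multiple concentrations, and incubated 72 h at 37 degrees C; CellTiter-Glo is then added and luminescence read after 10 min.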
A549 viability: counter-screen for Nrf2 inhibitors: cytotoxicity in A549 cells; 390,000 compounds, 0.16% hits; Potency, µM (doses to about 46 µM), for the others: top-dose activity change, negative = cytotoxicity, hits mostly inhibitors; A549 ARE-Fluc cells, CellTiter-Fluor viability, 18-24 h; also: potency is read from the fitted curve at half-maximal effect
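A549 ARE-Fluc cells in 5% FBS OPTI-MEM, 5000 cells/well, rested 2 h then exposed to compounds in concentration-response for 18-24 h at 37 °C. Viability by CellTiter-Fluor fluorescence (Ex 405/Em 525) after 30 min; luciferase luminescence (BugLite, 15 min, RT) read afterwards.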
Nrf2 inh: blocks Nrf2 signaling; A549 ARE-Fluc reporter, luciferase luminescence, 18-24 h; Potency, µM (doses to about 46 µM), for the others: at the top dose activity change, negative = inhibition, actives largely listed as inhibitors; 360,000 compounds, 2.1% hits; also: potency is read from the fitted curve at half-maximal effect; nearly all actives have a fitted effect of over 60% in size
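A549 ARE_Fluc cells (5000/well, 5% FBS OPTI-MEM) pre-incubated 2 h, then treated with compounds 18-24 h at 37C/5% CO2 in concentration-response. CellTiter-Fluor viability read first; BugLite luciferase luminescence after 15 min at room temperature gives Nrf2 activity.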
* marks the source's active call; other numbers are inactive results; i = inactive; ? = inconclusive; nt = no result shown. Unless noted, calls follow the shape of the dose curve; as a rule, active = well fitted curve in the direction sought with a large enough effect; inconclusive = small, poorly fitted or top-dose-only effect, or another doubt; inactive = no such curve, though single readings can be large; an effect the other way counts as inactive or inconclusive. Unless noted, % is scaled to controls: 0 for no effect and ±100 for the full control effect.

SMILES	PI4K2A inh	Giardia killer	KB-3-1 cytotox	KB-V1 MDR tox	A549 viability	Nrf2 inh
O=C(CSc1nnc(-c2ccc(Br)cc2)n1C1CCCCC1)N1CCCC1	-6.3	1.2	i	i	-10.2%	9.0%
O=C(O)CSc1ncnc2nc[nH]c12	4.6	-9.3	i	i	-1.7%	3.7%
COc1cc(NC(=O)c2c(C)oc3ncnc(N4CCCCC4)c23)cc(OC)c1	2.8	nt	nt	nt	-5.5%	10.1%
CCCCCOC(=O)c1cc(=O)[nH]c2ccccc12	-0.4	-16.3	8.2µM*	2.31µM*	-3.3%	nt
Cc1cc2c(cc(C(=O)OC(C(=O)NCC3CCCO3)C(C)C)n2C)o1 (configuration not stated)	-0.9	26.2	i	i	-11.0%	?
CCCN(C(=O)Cn1ncc2c1-c1ccccc1OC2)c1cccc(C)c1	-0.2	nt	i	i	2.2%	-19.2%
C=C1NN(C(C)C(=O)O)C(=O)N1c1ccc(OCc2ccccc2)cc1 (configuration not stated)	nt	nt	i	i	nt	nt
Clc1cccc(N2CCN(CCCN3CCN(c4ccccc4)CC3)CC2)c1	2.7	4.5	?	i	-1.3%	?
CCOCCCNc1ncnc2onc(C)c12	-9.7	nt	i	i	-4.0%	23.9%
CC(=O)NC12CC3CC(C1)CC(C(=O)Nc1ccc(C)c(S(=O)(=O)N4CCCCCC4)c1)(C3)C2	-1.6	-3.7	?	20.6µM*	-9.8%	?
CCn1ncc(C2=NOC(C(=O)NCc3ccc(Cl)cc3)C2)c1C (configuration not stated)	-0.2	5.4	2.31µM*	4.61µM*	-18.4%	nt
Cc1n[nH]c(=S)n1/N=C/c1ccccc1OCc1ccc(Cl)cc1	-2.2	-21.7	?	11.6µM*	-7.6%	-6.2%
O=C(c1csc2c1CCCC2)N1CCN(c2cccc(C(F)(F)F)c2)CC1	-0.4	-2.2	i	20.6µM*	?	?
CCCCc1c(-c2ccccc2OC)ncn1C1CCCC1	-0.3	nt	18.4µM*	13µM*	nt	nt
Cc1cc(Nc2cccc(Br)c2)n2c(nc3ccccc32)c1C#N	-1.5	nt	8.2µM*	?	-7.3%	2.8%
O=C(Nc1ccc2nc(SCC(=O)N3CCCc4ccccc43)sc2c1)c1ccccc1	3.6	nt	nt	nt	-14.8%	11.6µM*
Nc1nc2cc3c(cc2cc1C(=O)NCc1ccc(F)cc1)OCO3	-3.6	nt	7.31µM*	i	nt	nt
O=C(/C=C/c1ccco1)NC(=S)Nc1ccc(N2CCOCC2)c(Cl)c1	-0.2	-16.3	4.11µM*	?	-2.4%	nt
COc1cc(-n2c(C)nc3cc(C(=O)N4CCCCC4)ccc32)cc(OC)c1OC	-1.8	nt	nt	nt	nt	nt
Cc1ccc(-n2c(SCC(=O)Nc3ccccc3-c3ccccc3)nnc2-c2cccnc2)cc1	-7.6	nt	nt	nt	nt	nt
COc1cccc(Cn2cnc(-c3ccccc3OC)c2C2CC2)c1	8.2	nt	?	18.4µM*	nt	nt
CC1(C(=O)NCc2ccco2)Cc2c(-c3cccc(C(F)(F)F)c3)ccnc2O1 (configuration not stated)	-4.1	nt	6.51µM*	?	nt	nt
Cc1cc(C)c(NC(=S)NC(NC(=O)c2ccccc2)C(Cl)(Cl)Cl)c(C)c1 (configuration not stated)	3.9	0.2	?	?	-12.7%	?
Cc1ccc(C)c(C(=O)COC(=O)c2ccccc2N2C(=O)C3C4CCC(C4)C3C2=O)c1 (configuration not stated)	-3.8	-1.1	i	4.11µM*	-2.2%	-7.2%
CCC[C@H](/C=C/C(=O)OC(C)(C)C)Sc1ccc(OC)cc1	-3.2	nt	nt	nt	nt	nt
CCC(C)(C)n1nnnc1C(c1cc2ccc(C)cc2[nH]c1=O)N(Cc1cccnc1)Cc1ccco1 (configuration not stated)	2.2	11.9	i	20.6µM*	-29.0%	?
O=C1C(=C(I)I)c2ccccc2-c2ccccc21	-57.6*	-4.1	?	14.6µM*	-17.0%	-5.5%
CCOc1ccc(-n2c(SCC(=O)Nc3ccc(S(=O)(=O)Nc4nccs4)cc3)nnc2-c2ccncc2)cc1	-1.6	nt	nt	nt	nt	nt
